Source: PubChem BioAssay (NCATS)
Records with an inconclusive call do not appear. Calls of active or inactive are those of the source. Unless noted, the call rests on the fitted dose curve; in most records, active means well fitted curve in the direction sought with a large enough effect; inconclusive means small, poorly fitted or top-dose-only effect, or another doubt; inactive means no such curve, though single readings can be large; an effect the other way counts as inactive or inconclusive.

How the values were obtained:
[1] = target: Luciferin 4-monooxygenase (Photinus pyralis) (UniProt P08659); test: Biochemical firefly luciferase enzyme assay for NPC (AID 624030);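 further: purified P. pyralis luciferase at 10 nM with luciferin and ATP substrate; 0% = DMSO and -100% = full luciferase inhibition by PTC124 control; nearly all actives have a fitted effect of over 70% in size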
In short: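 Direct inhibition of firefly luciferase enzyme (10 nM final, 50 mM Tris Acetate) assessed by luminescence within 5 minutes. Percent activity scaled between DMSO and PTC124 positive control, with concentration-effect curves classified by fit quality and response.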

[2] = S16 Schwann cell viability assay (CellTiter-Glo assay) (AID 624031);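 further: native untransfected S16 rat Schwann cells; cellular ATP luminescence as a viability measure; plate controls were DMSO-treated cells for no effect and cell-free wells for full effect; nearly all actives have a fitted effect of over 70% in size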
In short: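 Parental S16 cells, 24 h compound, 37 °C. ATP-luminescence viability; DMSO = 0% activity, empty wells as reference; curves classified by fit quality and efficacy.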

[3] = S16 Schwann cell PMP22 intronic element firefly luciferase assay (AID 624032);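 further: plate controls were DMSO for no effect and PTC124 positive control mean for full effect; nearly all actives have a fitted effect of over 30% in size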
In short: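 Luciferase reporter of PMP22 intronic-element expression in stably transfected S16 rat Schwann cells, read by ONE-Glo luminescence after 24 h compound exposure at 37 C. Activity scaled between DMSO (0%) and positive-control PTC124; concentration-effect curves quality-classified.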

[4] = S16 Schwann cell PMP22 intronic element beta-lactamase assay (AID 624044; calls by dose curve;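 further: 0% = DMSO and -100% = potassium clavulanate positive control; nearly all actives have a fitted effect of over 15% in size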)
In short: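 Beta-lactamase reporter under a PMP22 intronic regulatory element in stable S16 rat Schwann cells; 24 h compound exposure. 460 nm blue signal normalized between DMSO (0%) and potassium clavulanate, with 535 nm FRET tracking viability; curves classed by r2 and response.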

C2A = test: qHTS profiling for inhibitors of Plasmodium falciparum proliferation (AID 504749);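 further: 0% = DMSO vehicle and full inhibition = artemisinin control; nearly all actives have a fitted effect of over 60% in size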; details: P. falciparum in erythrocytes, SYBR Green DNA, 72 h; series mostly up to 28.7 µM
In short: (§1)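 In a 72 h erythrocytic culture (37 C, humidified, 5% CO2) at 2.5% hematocrit and 0.3% starting parasitemia, compounds were tested; SYBR Green I in detergent lysis buffer stained parasite DNA overnight.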

CP217 = test: as above; details: P. falciparum in erythrocytes, SYBR Green DNA, 72 h; series mostly up to 28.7 µM
In short: as §1

CP237 = test: as above; details: P. falciparum in erythrocytes, SYBR Green DNA, 72 h; series mostly up to 28.7 µM
In short: as §1

CP250 = test: as above; details: P. falciparum in erythrocytes, SYBR Green DNA, 72 h; series mostly up to 28.7 µM
In short: as §1

CP252 = test: as above; details: P. falciparum in erythrocytes, SYBR Green DNA, 72 h; series mostly up to 28.7 µM
In short: as §1

CP256 = test: as above; details: P. falciparum in erythrocytes, SYBR Green DNA, 72 h; series mostly up to 28.7 µM
In short: as §1

CP260 = test: as above; details: P. falciparum in erythrocytes, SYBR Green DNA, 72 h; series mostly up to 28.7 µM
In short: as §1

Dd2 = test: as above; details: P. falciparum in erythrocytes, SYBR Green DNA, 72 h; series mostly up to 28.7 µM
In short: as §1

ECU = test: as above; details: P. falciparum in erythrocytes, SYBR Green DNA, 72 h; series mostly up to 28.7 µM
In short: as §1

ICS = test: as above; details: P. falciparum in erythrocytes, SYBR Green DNA, 72 h; series mostly up to 28.7 µM
In short: as §1

JCK = test: as above; details: P. falciparum in erythrocytes, SYBR Green DNA, 72 h; series mostly up to 28.7 µM
In short: as §1

N140 = test: as above; details: P. falciparum in erythrocytes, SYBR Green DNA, 72 h; series mostly up to 28.7 µM
In short: as §1

P93_24 = test: as above; details: P. falciparum in erythrocytes, SYBR Green DNA, 72 h; series mostly up to 28.7 µM
In short: as §1

SC27B = test: as above; details: P. falciparum in erythrocytes, SYBR Green DNA, 72 h; series mostly up to 28.7 µM
In short: as §1

[5] = Cellular Toxicity (caspase-3) H-4-II-E (AID 663); details: Potency: caspase-3 activation;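 further: cells exposed to compound for 16 hr before readout; 0% = DMSO basal and 100% = 100 µM tamoxifen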
In short: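 Caspase 3/7 activation measured by luminescent aminoluciferin substrate cleavage after 16 hr compound treatment of H-4-II-E cells in complete medium. Increase normalized between DMSO (basal) and 100 uM tamoxifen (100%); Hill-equation AC50 from concentration-response.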

[6] = target: Androgen receptor (Homo sapiens) (UniProt P10275); test: qHTS assay for small molecule agonists of androgen receptor signaling (AID 588515; active means well fitted curve in the direction sought with a large enough effect in the signal ratio, with a control signal flat; the % refers to the signal ratio; further: on the % scale 0 is the no-effect control and ±100 the full control effect); details: AR-UAS-bla HEK293, beta-lactamase ratio, agonist 16 h; stronger effect = higher value
In short: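 Stimulation of an AR-responsive β-lactamase reporter in GripTite HEK293 cells was measured after 16 h compound exposure at 37 °C, via CCF4 fluorescence after 2 h RT. EC50 from Hill fits, normalized to R1881 at 30 nM.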

Sequence of Androgen receptor (Homo sapiens) (P10275 whole entry, looked up): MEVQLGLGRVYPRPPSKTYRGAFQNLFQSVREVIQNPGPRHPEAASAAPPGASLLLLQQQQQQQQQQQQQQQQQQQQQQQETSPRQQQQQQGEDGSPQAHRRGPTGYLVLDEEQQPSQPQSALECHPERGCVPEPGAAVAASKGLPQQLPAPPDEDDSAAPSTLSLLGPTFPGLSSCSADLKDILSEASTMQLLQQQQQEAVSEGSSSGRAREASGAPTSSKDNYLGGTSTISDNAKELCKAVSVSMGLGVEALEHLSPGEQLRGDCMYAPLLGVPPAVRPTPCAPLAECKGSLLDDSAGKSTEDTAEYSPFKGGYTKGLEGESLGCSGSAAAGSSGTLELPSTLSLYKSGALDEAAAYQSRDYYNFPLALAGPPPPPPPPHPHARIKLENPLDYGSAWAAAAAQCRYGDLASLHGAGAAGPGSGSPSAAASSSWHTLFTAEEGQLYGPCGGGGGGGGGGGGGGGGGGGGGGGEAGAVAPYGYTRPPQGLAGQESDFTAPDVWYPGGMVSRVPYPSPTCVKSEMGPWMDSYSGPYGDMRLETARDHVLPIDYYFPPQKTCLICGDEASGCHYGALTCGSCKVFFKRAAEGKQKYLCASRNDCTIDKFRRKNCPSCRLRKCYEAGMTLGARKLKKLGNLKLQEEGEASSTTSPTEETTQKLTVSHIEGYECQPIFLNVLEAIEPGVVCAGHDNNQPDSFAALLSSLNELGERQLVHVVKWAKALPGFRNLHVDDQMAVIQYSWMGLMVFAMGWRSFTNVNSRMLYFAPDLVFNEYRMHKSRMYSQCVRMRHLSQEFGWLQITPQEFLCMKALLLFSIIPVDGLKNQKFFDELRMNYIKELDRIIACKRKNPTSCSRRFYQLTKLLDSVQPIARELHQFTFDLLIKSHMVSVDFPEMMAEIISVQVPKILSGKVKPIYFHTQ
Sequence of Luciferin 4-monooxygenase (Photinus pyralis) (P08659 whole entry, looked up): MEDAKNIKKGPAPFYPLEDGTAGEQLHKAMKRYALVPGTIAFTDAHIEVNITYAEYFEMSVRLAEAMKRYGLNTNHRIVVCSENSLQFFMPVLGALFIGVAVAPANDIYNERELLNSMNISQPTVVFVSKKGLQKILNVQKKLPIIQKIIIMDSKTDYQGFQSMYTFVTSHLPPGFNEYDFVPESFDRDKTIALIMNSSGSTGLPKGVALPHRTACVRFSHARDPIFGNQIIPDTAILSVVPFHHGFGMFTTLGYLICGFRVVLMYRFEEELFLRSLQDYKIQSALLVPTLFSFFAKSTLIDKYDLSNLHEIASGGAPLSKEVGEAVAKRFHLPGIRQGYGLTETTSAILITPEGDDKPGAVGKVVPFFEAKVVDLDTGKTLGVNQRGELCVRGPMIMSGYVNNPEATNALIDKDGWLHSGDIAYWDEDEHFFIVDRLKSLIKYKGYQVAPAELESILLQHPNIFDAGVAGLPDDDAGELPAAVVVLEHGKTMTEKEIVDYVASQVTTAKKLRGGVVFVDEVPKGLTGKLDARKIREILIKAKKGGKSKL

CC(=O)OC1CC2CCC1(C)C2(C)C (stereo not given)
inactive: Potency [1] | Potency [2] | Potency [3] | Potency [4] | Potency (C2A) | Potency (CP217) | Potency (CP237) | Potency (CP250) | Potency (CP252) | Potency (CP256) | Potency (CP260) | Potency (Dd2) | Potency (ECU) | Potency (ICS) | Potency (JCK) | Potency (N140) | Potency (P93_24) | Potency (SC27B)

O=C(O)c1ccccc1
inactive: Potency [5]

CC1=C2[C@H](/C=C(\C)C(=O)O)CC[C@@H](C)[C@H]2CC1
inactive: activation [6] -0.457%
